Data on 64 compounds can be found in PMC4552634, “A New Set of Chemical Starting Points with Plasmodium falciparum Transmission-Blocking Potential for Antimalarial Drug Discovery” (PLoS ONE, 2015).

Like-named read-outs stand apart in the source and are kept apart here. Among all 13,000 compounds or so, about 3,200 (25%) showed an effect of 50% or more. This is one part of the list.

The assay has as its system P. falciparum stage V gametocytes. More on the design: BacTiter-Glo ATP luminescence viability of purified stage V gametocytes in 384-well plates, per cent inhibition versus DMSO. Particulars: 48 h, 5 µM, inhibitor.

A word on the % Inhibition: it is the relative decrease from the control value, in per cent. As for `COc1cc2c(cc1N1CCN(C)CC1)N(C(=O)Nc1ccc(-c3ccncc3)c(Cl)c1Cl)CC2` [TCMDC-139163], the “% Inhibition” value was found to be -33.93%.
Same read-out and setting: the figure for `COc1ccc(-c2csc(NC(=O)CCC(=O)O)n2)cc1OC` [TCMDC-124274] is -7.165%; for `N#Cc1ccc(C(=O)Nc2ccc(-c3cccc(CN4CCCC4)c3)cc2)cc1` [TCMDC-132668] it is 1.206%.
The same measure, in the same setting: the figure for `O=C(Nc1ccccc1)NC1CCN(CCC2(c3ccc(Cl)c(Cl)c3)COCN(C(=O)c3ccccc3)C2)C1` (stereo not drawn) [TCMDC-141759] is 59.82%; for `Cc1ccc2c(c1)c(C1CCN(C(=O)c3ccc([N+](=O)[O-])o3)CC1)cn2C` [TCMDC-124787] it is 93.47%; for `Cc1nn(CC(O)Cn2c3ccc(Br)cc3c3cc(Br)ccc32)c(C)c1Br` (stereo not drawn) [TCMDC-124164] it is 72.64%.
On the same count and under the same terms, the figure for `C=CC[C@H](C[C@H](O)[C@H](Cc1ccccc1)NC(=O)c1ccc(-c2cccnn2)cc1)C(=O)NC1CCCCC1` [TCMDC-141421] is -14.32%; for `O=C(Nc1ccccc1F)NC1CCN(c2ccnc(Nc3ccc(F)cc3)n2)CC1` [TCMDC-133632] it is -30.06%.
On to `Oc1ccc2c(CNCCc3ccccc3)c(O)ccc2c1CNCCc1ccccc1` [TCMDC-137582], for which the “% Inhibition” value is recorded as -11.34%.
As to `Cc1cccc2[nH]c(-c3ccc(-c4ccc(NC(=O)Nc5cccc(C#N)c5)cc4)cc3)nc12` [TCMDC-133196], the “% Inhibition” value is listed as -20.21%.
With `CC(C)(Cc1ccc(Cl)cc1)NCCCCCCNCCc1ccc(O)c(O)c1` [TCMDC-131277], the “% Inhibition” value was 114.6%.
Same read-out and setting: the figure for `CC1CCCCC1N(C)C1CCN(CCCNC(=O)C=Cc2ccccc2Cl)CC1` (stereo not shown) [TCMDC-124442] is 1.29%; for `COc1cccc(CNC[C@@H](O)[C@H](Cc2ccccc2)NC(=O)c2cc(C3CCCC3)cc(N3CCCCS3(=O)=O)c2)c1` [TCMDC-134523] it is 42.74%.
Turning to `CNC(=O)c1ccc2nc(-c3ccc(-c4ccccc4)cc3)n(CC3CCN(CC4CCCC4)CC3)c2c1` [TCMDC-136523], the “% Inhibition” value came to 25.32%.
Still for that read-out and setting: the figure for `CC[C@H](NC(=O)c1c(CC2CCN(CC(C)=O)CC2)c(-c2ccccc2)nc2ccccc12)c1ccccc1` [TCMDC-141946] is 44.22%.
In the case of `Cc1noc(C)c1-c1cccc(CNCc2ccc(-c3cccc(-c4nc5cc(F)ccc5[nH]4)c3)cc2)c1.O=C(O)C(F)(F)F` [TCMDC-133060], the “% Inhibition” value came out at 13.66%.
As to `c1ccc(CN2CCC(NCc3cccc(-c4cncc5ccccc45)c3)CC2)cc1` [TCMDC-134152], the “% Inhibition” value is recorded as 18.28%.
Same read-out and setting: then `CC(C)NCc1cccc(-c2ccc(-c3nc4ccc(C(F)(F)F)cc4[nH]3)cc2)c1` [TCMDC-132742], with -56.16%; and `Cc1cc(C)n(Cc2ccc(C(=O)NCC3CCCCC3)cc2)n1` [TCMDC-141404], with -4.003%.
The same measure, in the same setting: the figure for `O=C(Nc1ccc(CCNC2=NCCN2)cc1)Nc1ccc(CCNC2=NCCN2)cc1` [TCMDC-137205] is 10.33%; for `CCCNCc1c(O)ccc2c(CNCCC)c(O)ccc12` [TCMDC-137593] it is -47.95%.
On the same count and under the same terms, the figure for `O=C(COc1ccc(F)cc1)NC1CCN(c2ccnc3cc(Cl)ccc23)C1` (stereo not shown) [TCMDC-133397] is -4.375%; for `Cc1cccc2nc(-c3ccc(-c4ccc(CNCCNC(=O)c5ccnn5C)cc4)cc3)[nH]c12.O=C(O)C(F)(F)F` [TCMDC-133017] it is 85.49%; for `CCn1cc(CN2CCCC(C(=O)Nc3ccc(-c4nc5ccccc5[nH]4)cc3)C2)c(C)n1` (stereo not shown) [TCMDC-124673] it is -63.8%.
Take `O=C(Nc1ccnc2ccccc12)NC1CCN(CCc2ccccc2)CC1` [TCMDC-139687]: the “% Inhibition” value was 38.02%.
`CNC(=O)Cc1ccc(C(=O)Nc2cccc(-c3cccc(-c4nc5ccc(C(F)(F)F)cc5[nH]4)c3)c2)cc1` [TCMDC-137074]: the “% Inhibition” value is 50.29%.
Take `CCCCCCCN1CC[C@@H](CCC(O)c2ccnc3ccc(OC)cc23)[C@@H](CC)C1` (stereo partly shown) [TCMDC-138954]: the “% Inhibition” value is 9.095%.
With `CC1(C)N=C(N)N=C(N)N1OCc1cc(Cl)c(Cl)cc1CON1C(N)=NC(N)=NC1(C)C` [TCMDC-131611], the “% Inhibition” value is on record as -27.6%.
The same measure, in the same setting: then `CCC(=O)N[C@@H]1CN[C@@H](C#Cc2cc3c(Nc4ccc(OCc5cccc(F)c5)c(Cl)c4)ncnc3s2)C1` [TCMDC-135410], with -39.51%.
As for `O=C(c1ccc(O)c(-c2cc(Cl)cc(Cl)c2)c1)N1CCCC1` [TCMDC-140161], the “% Inhibition” value is reported as -10.57%.
The same measure, in the same setting: then `CC[C@H]1CN2CC[C@H]1C[C@H]2[C@@H](O)c1cc(OCCCN(C)C)nc2ccc(OC)cc12` [TCMDC-131424], with 22.54%.
As to `CC(=O)Oc1c(C2CCN(CCCCNC(=O)c3ccc(NC(=O)c4ccc(Cl)cc4)cc3)CC2)ccc2ccccc12` [TCMDC-138657], the “% Inhibition” value was 89.12%.
On the same count and under the same terms, then `Cc1[nH]c(C)c(-c2ccc(OCc3ccc(F)cc3)nc2)c(=O)c1Br` [TCMDC-135657], with 60.6%; and `O=C(Cn1c(CCc2cccc(F)c2F)cc(=O)c2ccccc21)N(CCN1CCCC1)Cc1ccc(-c2ccc(C(F)(F)F)cc2)cc1` [TCMDC-141120], with -20.2%.
`CC(C)(C)c1ccc2nc(-c3ccc(C(=O)NCCCc4ccccc4)cc3)[nH]c2c1` [TCMDC-140453]: the “% Inhibition” value is 68.75%.
The same measure, in the same setting: then `CN(C)CCCn1c(C(=O)OC(c2ccccc2)c2ccccc2)cc2cc(OCc3ccccc3)ccc21` [TCMDC-138114], with 99.58%; and `O=C(Nc1cccc(CN2CCCN(CC3CCCCC3)CC2)c1)c1ccc(Cl)c(Cl)c1` [TCMDC-141818], with -34.63%; and `Oc1ccc(CN2CCN(CCOC(c3ccc(F)cc3)c3ccc(F)cc3)CC2)cc1Cl` [TCMDC-135691], with 8.088%.
For `O=C(NCc1ccc(C(=O)NCc2cccc3ccccc23)cc1)c1ccc(O)c(-c2ccc(Cl)c(Cl)c2)c1` [TCMDC-140878], the “% Inhibition” value was 23.84%.
The same measure, in the same setting: then `COc1ccc2ncc(F)c(CCN3CC[C@H](NC(=O)c4ccc5c(n4)NC(=O)CS5)[C@H](O)C3)c2n1` [TCMDC-135907], with -25.82%.
Turning to `O=C(NC1CCC(CN2CCC(c3c[nH]c4ccccc34)CC2)CC1)c1cc(-c2ccccc2)c(C(F)(F)F)s1` (stereo not shown) [TCMDC-140356], the “% Inhibition” value is 23.32%.
Same read-out and setting: the figure for `CNC(=O)c1cnc(Nc2ccc3[nH]c(=O)[nH]c3c2)nc1Nc1cccc(OC(C)C)c1` [TCMDC-141390] is -16.36%; for `Cc1ccn2c(N(Cc3ccccc3)C(=O)c3ccc(Cl)c(Cl)c3)c(-c3ccccc3)nc2c1` [TCMDC-141396] it is -15.83%.
Consider `CCn1cc(C=C2Oc3c(ccc(O)c3CN3CCCCC3C)C2=O)c2ccccc21` (stereo not shown) [TCMDC-124886], for which the “% Inhibition” value is 27.57%.
On the same count and under the same terms, the figure for `CON=C1CCC(Cn2ccnc2)(c2ccc(Cl)cc2Cl)CC1` (stereo not shown) [TCMDC-132070] is -6.365%.
Consider `Nc1ncc(Cc2cc(Cl)c(N)c3ncccc23)c(N)n1` [TCMDC-137889], for which the “% Inhibition” value is reported as 44.6%.
For `COc1ccc(C=CC(=O)NC2CCC(CN3CCC(c4c[nH]c5ccccc45)CC3)CC2)cc1` (stereo not shown) [TCMDC-139949], the “% Inhibition” value (% Inhibition) turned out to be 103.1%.
Turning to `COc1cccc(/C=C/C(=O)NC2CCC(CN3CCC(c4c[nH]c5ccccc45)CC3)CC2)c1` (stereo not shown) [TCMDC-139718], the “% Inhibition” value (% Inhibition) is 98.17%.
Take `Oc1ccc(CCNc2nc(NCc3cccc(OCc4cccc(F)c4)c3)nc(N3CCNCC3)n2)cc1` [TCMDC-133812]: the “% Inhibition” value is reported as -36.91%.
On the same count and under the same terms, then `CC(CNc1ccnc(Nc2ccc3[nH]c(=O)[nH]c3c2)n1)c1ccccc1` (stereo not drawn) [TCMDC-136806], with -16.39%; and `CN(CCN)Cc1cccc(-c2ccc(-c3nc4cc(C(F)(F)F)ccc4[nH]3)s2)c1.O=C(O)C(F)(F)F` [TCMDC-132820], with 44.42%; and `COc1ccccc1C(=O)N1CCN(Cc2cccs2)CC1` [TCMDC-139297], with 0.2209%.
Still for that read-out and setting: then `O=C(Nc1ccc(OC2CCN(Cc3ccsc3)CC2)c(Cl)c1)c1ccco1` [TCMDC-134271], with 9.288%; and `NCC1CCCN1Cc1ccc(-c2ccc(-c3nc4ccc(C(F)(F)F)cc4[nH]3)cc2)cc1` (stereo not shown) [TCMDC-132995], with 50.61%.
As for `COc1ccc(C=CC(=O)NC2CCC(CN3CCC(c4c[nH]c5ccccc45)CC3)CC2)cc1` (stereo not shown) [TCMDC-139933], the “% Inhibition” value (% Inhibition) is recorded as 46.2%.
Still for that read-out and setting: then `COc1cc(/C=C/C(=O)NC2CCC(CN3CCC(c4c[nH]c5ccccc45)CC3)CC2)ccc1O` (stereo not shown) [TCMDC-139766], with -65.69%.
For the compound `O=C(Nc1ccc(CN2CCOCC2)cc1)c1ccc(-c2ccc(Cl)cc2)o1` [TCMDC-124455], the “% Inhibition” value was determined as 70.13%.
Regarding `COc1cc(/C=C/C(=O)NC2CCC(CN3CCC(c4c[nH]c5ccccc45)CC3)CC2)ccc1O` (stereo not shown) [TCMDC-139756], where the note is “% Inhibition”, the “% Inhibition” value is recorded as -29.87%.
For the compound `Cn1cnnc1Sc1ccc(CN2CCOc3ccc(C4=CCCCC4)cc3C2)o1` [TCMDC-124661], the “% Inhibition” value was found to be -23.49%.
Consider `COc1cccc(/C=C/C(=O)NC2CCC(CN3CCC(c4c[nH]c5ccccc45)CC3)CC2)c1` (stereo not shown) [TCMDC-139703], for which the “% Inhibition” value (% Inhibition) is on record as 100.1%.
As for `O=C(/C=C/c1cccc2ccccc12)NC1CCC(CN2CCC(c3c[nH]c4ccccc34)CC2)CC1` (stereo not shown) [TCMDC-139721], for the setting “% Inhibition”, the “% Inhibition” value is on record as -23.68%.
As to `COc1ccc(S(=O)(=O)N(c2cc(Br)cc3c2OCC3)S(=O)(=O)c2ccc(OC)c(N3CCN(C)CC3)c2)cc1N1CCN(C)CC1` [TCMDC-139809], the “% Inhibition” value came out at 54.84%.
On to `O=C(/C=C/c1cccc2ccccc12)NC1CCC(CN2CCC(c3c[nH]c4ccccc34)CC2)CC1` (stereo not shown) [TCMDC-139706], for which the “% Inhibition” value (% Inhibition) is -11.81%.
With `Cc1cccc(C)c1OC(=O)CSc1nnc(-c2ccccc2O)o1` [TCMDC-125733], the “% Inhibition” value is -18.5%.
